Screening data: PubChem, National Center for Advancing Translational Sciences (NCATS)
A selection: hits, their analogues and other compounds. The true share with any hit is near 7.5%.
SMN2 splice up: enhancers of SMN2 splice variant expression; HEK293 SMN2-luciferase splicing reporter, luminescence, 30-36 h; Potency, µM (highest dose often 46.1 µM), inactives show at the highest dose activity change, positive = activation, most hits filed as activators; AID 1458; 210,000 compounds, 2.8% hits; note: % of control where 0% means no effect; nearly all actives have a fitted effect of over 55% in size
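HEK293 cells carry an SMN2 […]–luciferase reporter in which exon 7 inclusion puts luciferase in frame. Cells were plated 10-12 h before compound addition, then incubated 30-36 h at 37C. ONE-Glo luminescence was read; sodium butyrate at 4.5 mM final served as control.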
KinaseGlo FLuc: counter-screen: inhibitors of Kinase-Glo firefly luciferase; Potency, µM (titrated, usually from 38.3 µM), for the others: at the top dose activity change, negative = inhibition, hits mostly inhibitors; 200,000 compounds, 0.28% hits; Kinase-Glo luciferase, ATP luminescence, 8 min; Q27757; note: % is set by controls: 0 for no effect and ±100 for the full control effect; nearly all actives have a fitted effect of over 60% in size
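Luminescence was the read-out, taken after 8-minute incubation at ambient temperature. Luciferase turned over luciferin with 10 uM ATP in imidazole pH 7.2 buffer containing KCl, MgCl2, Tween 20 and BSA.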
ELG1 genotoxic: genotoxicity induction in ELG1-luciferase HEK293T cells. HEK293T ELG1-luciferase reporter, luminescence, 16 h. Potency, µM (series often up to 46 µM), for inactives: at the highest dose activity change, positive = activation, hits mostly activators. 330,000 compounds, 1.3% hits; note: % of control where 0% means no effect; nearly all actives have a fitted effect of over 60% in size
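Quantitative HTS format in 1536-well plates. HEK293T ELG1-luciferase reporter cells receive test compound and are incubated 16 hr at 37 °C, 5% CO2; ONE-Glo added, 30 min room temperature, then luminescence read.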
FLuc counter: inhibits or activates purified firefly luciferase, miR-21 counter-screen; purified FLuc, Km substrates, luminescence inhibition; Potency, µM (top dose mostly 57.5 µM), inactives show at the top dose activity change, negative = inhibition, hits mostly inhibitors; 360,000 compounds, 6.9% hits; AID 588342;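 note: plate controls were vehicle for no effect and reference inhibitor for full effect; nearly all actives have a fitted effect of over 55% in size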
Target sequence (P08659 whole entry, looked up): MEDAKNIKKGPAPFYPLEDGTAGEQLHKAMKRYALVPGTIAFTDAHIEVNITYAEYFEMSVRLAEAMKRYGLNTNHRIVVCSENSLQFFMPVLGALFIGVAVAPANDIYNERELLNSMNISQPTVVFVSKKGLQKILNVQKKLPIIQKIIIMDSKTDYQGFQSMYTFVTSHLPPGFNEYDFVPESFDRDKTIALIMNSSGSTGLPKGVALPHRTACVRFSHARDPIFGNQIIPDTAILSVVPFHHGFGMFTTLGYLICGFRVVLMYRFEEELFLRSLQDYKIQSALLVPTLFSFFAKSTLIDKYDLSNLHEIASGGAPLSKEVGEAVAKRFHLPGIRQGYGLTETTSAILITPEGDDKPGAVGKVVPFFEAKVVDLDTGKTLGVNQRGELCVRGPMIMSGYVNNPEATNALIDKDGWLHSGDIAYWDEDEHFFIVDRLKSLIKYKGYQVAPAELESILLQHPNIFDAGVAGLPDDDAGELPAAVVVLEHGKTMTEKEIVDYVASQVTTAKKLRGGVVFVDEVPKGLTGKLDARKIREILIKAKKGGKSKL
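Purified P. pyralis luciferase (10nM final) with 10uM D-luciferin and 10uM ATP (Km levels) in 50mM Tris acetate pH 7.5, 10mM Mg acetate, 0.01% Tween-20, 0.05% BSA; qHTS 6-point titration, ~60 µM downward; luminescence read.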
NPC1 prom act: activators of NPC1 promoter. Huh7 NPC1 promoter luciferase reporter, 24 h. Potency, µM (highest dose often 9.22 µM), for inactives: top-dose activation, hits mostly activators. 320,000 compounds, 2.4% hits. AID 485313; note: % of control where 0% means no effect; nearly all actives have a fitted effect of over 60% in size
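Stable NPC1-promoter luciferase Huh7 line; cpd (DMSO) 24 h, 37 °C, 5% CO2; Amplite luciferase reagent 10 min RT; luminescence readout. qHTS format.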
Rab9 promoter act: activators of Rab9 promoter. Huh7 Rab9 promoter-luciferase reporter, luminescence, 24 h. Potency, µM (titrated, usually from 9.22 µM), without a hit: top-dose activation, negative = inhibition, most hits filed as activators. 320,000 compounds, 2.8% hits. AID 485297; note: % of control where 0% means no effect; nearly all actives have a fitted effect of over 60% in size
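Huh7 cells stably carrying a Rab9 promoter-luciferase reporter, 1500 cells per well in OP-MEM I with 10% FBS, treated with compound 24 hours at 37C. Luciferase activity read by luminescence after 10 minutes with Amplite reagent.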
Numbers without * were called inactive; ? = inconclusive; . = not tested or not shown; [ ] = remark or other dose. Calls come from the whole dose curve; as a rule, active = well fitted curve in the direction sought with a large enough effect; inconclusive = small, poorly fitted or top-dose-only effect, or another doubt; inactive = no such curve, though single readings can be large; an effect the other way counts as inactive or inconclusive. Potency is the fitted concentration of half-maximal effect.

SMILES	SMN2 splice up	KinaseGlo FLuc	ELG1 genotoxic	FLuc counter	NPC1 prom act	Rab9 promoter act
Cc1ccc(-n2ncc3c(=O)n(CC(=O)N(C)C)cnc32)cc1C	.	.	14.8%	?	21.3%	29.6%
Cc1ccc(Sc2cnc3ccccc3n2)cc1	?	-0.1%	2.59µM*	6.75µM*	?	3.55µM*
Cc1ccc(C)c(Cn2c3ccccc3c3cnn(CC(=O)NCc4ccccc4)c(=O)c32)c1	4.0%	.	.	0.5%	.	.
COC(=O)N1[C@H]2CC[C@@]3(C)C=C(C)O[C@]1(C)C3c1ccccc12	0.4%	-0.3%	.	.	.	.
Cc1ccc(C(=O)N(C)c2ccc(OCC(=O)N3c4ccc(C)cc4C4CN(C)CCC43)cc2)cc1 (stereo not drawn)	11.2µM*	0.0%	?	3.01µM*	27.1%	?
COc1ccc(OC)c(Nc2ncnc3c2cnn3-c2cccc(Cl)c2)c1	.	.	.	-0.1%	.	.
CC(=O)c1c(C)[nH]c(C(=O)OCC(=O)Nc2ccccc2Cl)c1C	.	-0.4%	-1.4%	-10.8%	-5.3%	-8.7%
C/C(=N\NC(=O)c1ccccc1Cl)c1ccccn1	.	.	14.6µM*	23.9µM*	22.9%	-21.1%
CN(C)CCCNc1ncnc2c1cnn2-c1ccccc1	5.1%	-2.2%	?	?	17.4%	29.9%
O=C(O)/C=C\c1cn(-c2ccccc2)nc1-c1cc2ccccc2o1	10.7%	3.3%	8.4%	13.5µM*	-1.0%	-2.0%
N#Cc1cccc(NC(=O)C2CCN(c3ncccn3)CC2)c1	2.7%	.	.	-0.5%	.	.
O=C(N/N=C/c1cc([N+](=O)[O-])ccc1O)c1cc(-c2ccccc2)nc2ccccc12	-71.7%	0.4%	1.8%	?	-15.1%	-15.5%
CC(NC(=O)C1CCN(S(=O)(=O)c2ccc(Br)s2)CC1)c1ccccc1 (stereo not drawn)	.	.	-0.9%	0.4%	-0.1%	3.2%
CC/C=C\C/C=C\C/C=C\C/C=C\C=C\C(O)CCCC(=O)O (stereo not drawn)	1.0%	-1.9%	.	.	.	.
COc1ccccc1CNC(=O)CSc1nc(C)cs1	1.8%	2.0%	0.7%	2.5%	-0.6%	-3.4%
CN(C)c1ccc(/C=C/C(=O)c2ccc3c(c2)OCCO3)cc1[N+](=O)[O-]	-16.7%	-6.4%	17.4%	9.53µM*	9.8%	12.8%
CC1CN(C(=O)Nc2ccc(C(=O)NCCc3ccc(Cl)cc3)cc2)c2ccccc2S1 (stereo not drawn)	0.2%	.	.	-4.6%	.	.
CC(C)(C)c1ccc(C(=O)NNc2ncnc3c2cnn3-c2ccccc2)cc1	.	.	.	-10.5%	.	.
O=C(CSc1nc2ccccc2nc1Cc1ccc(Cl)cc1)N1CCCCC1	.	.	.	-14.1%	.	.
Cc1ccc2oc(-c3ccccc3)c(C(=O)O)c(=O)c2c1	?	-2.5%	?	21.3µM*	3.55µM*	?
Cc1nc(C)c(CCNS(=O)(=O)c2ccc(C)c(C)c2)s1	.	.	.	-3.3%	.	.
Cc1ccc(OCC(=O)Nc2ccc(-c3nc4ccc(C)cc4o3)cc2)cc1	0.631µM*	.	.	-2.0%	.	.
CC(C)=NNc1nc(-c2ccccc2)c(C)s1	-9.9%	-2.2%	-3.2%	?	1.1%	-1.3%
O=C(NCc1ccc(F)cc1)c1cc(-c2ccco2)on1	20µM*	3.3%	1.3%	0.8%	2.3%	13.9%
CC1=C(C)CC(C(=O)NCC(=O)c2ccccc2)C(C(=O)O)C1 (stereo not drawn)	17.2%	-3.5%	16.4µM*	15.1µM*	3.8%	21.6%
SMILES	SMN2 splice up	KinaseGlo FLuc	ELG1 genotoxic	FLuc counter	NPC1 prom act	Rab9 promoter act
O=C(/C=C/c1ccc2c(c1)OCO2)c1ccc[nH]1	15.8µM*	-17.7%	?	2.13µM*	3.16µM*	?
Cc1cc(=O)oc2cc(OCCCC[n+]3ccccc3)ccc12	.	.	3.6%	-5.1%	-4.6%	-2.8%
CCCC[C@@H]1C[C@H]1C(NC(=O)c1cccnc1)c1ccc(-c2ccccc2)cc1 (stereo partly drawn)	9.1%	-0.7%	.	.	.	.
COc1ccc(Cc2nc3ccc(C(=O)N4CCOCC4)cc3o2)cc1	.	.	18.3µM*	13.5µM*	3.16µM*	3.98µM*
O=c1c2ccccc2nnn1CSc1nnc(-c2ccc3c(c2)OCO3)o1	?	-4.6%	?	6.75µM*	?	?
O=C(N/N=C/c1ccccc1C(=O)O)c1cc(-c2ccc3c4c(cccc24)CC3)n[nH]1	4.6%	-1.1%	-0.9%	15.1µM*	-6.1%	-7.6%
Cc1nnc(Nc2ccc3c(c2)OCO3)c2ccccc12	18.0%	-0.6%	?	15.1µM*	?	?
COc1ccc(OC)c(NC(=O)C(C)n2nc(C)c3c(C)n(-c4ccccc4)nc3c2=O)c1 (stereo not drawn)	.	.	.	-5.3%	.	.
O=C(COc1ccccc1)NNC(=O)c1cc2ccccc2o1	-12.6%	-0.7%	0.7%	-10.9%	0.6%	0.7%
Cc1ccc(OCC(=O)Nc2cccc(C(=O)OCc3cc(=O)n4nc(C)sc4n3)c2)cc1	.	.	.	9.53µM*	.	.
O=c1cc(COc2ccc(Cl)cc2Cl)nc2scc(-c3ccccc3)n12	6.5%	.	.	-11.7%	.	.
COc1cccc(NC(=O)COc2ccccc2C(N)=O)c1	3.98µM*	?	7.94µM*	2.39µM*	2.82µM*	2µM*
Cc1ccc(C(=O)c2sc3nc4c(cc3c2N)CCC4)cc1	7.94µM*	2.1%	?	?	1.78µM*	2.24µM*
Cc1cccc(NC(=S)NC(=O)c2oc3ccccc3c2C)n1	.	.	?	?	1.26µM*	1.41µM*
CC(C)(CC(=O)O)CC(=O)N1CCN(c2nc3ccc(Cl)cc3s2)CC1	.	.	5.2%	-16.9%	-1.6%	-1.4%
Cc1nnc(SCC(=O)NC(=O)Nc2ccc3c(c2)OCCO3)n1N	.	.	2.8%	16.9µM*	?	1.78µM*
Cc1cccc(NC(=O)c2cccc(N3C(=O)CCC3=O)c2)c1	.	.	-1.4%	0.7%	3.0%	0.2%
COc1ccc(NC(=S)Nc2ccc(OC)cc2OC)c(OC)c1	-4.3%	-0.6%	-1.3%	-0.2%	3.9%	-4.1%
COc1cc(-c2nnc(-c3ccco3)o2)ccc1OCc1ccccc1	?	4.0%	10.8%	15.1µM*	17.2%	16.7%
CCOc1ccc(C(=O)NC(=S)Nc2cccc(S(=O)(=O)NC3=NCCC3)c2)cc1	0.4%	0.3%	?	12µM*	-20.1%	-3.9%
O=[N+]([O-])c1cc(-c2nc(-c3ccco3)no2)ccc1NCc1ccccc1	.	.	.	15.1µM*	.	.
CC(=O)NS(=O)(=O)c1ccc(NC(=O)c2cc(-c3ccc(C)cc3)nc3ccccc23)cc1	18.2%	3.1%	9.7%	8.49µM*	0.4%	15.9%
COc1ccc(-c2nc(S(=O)(=O)c3ccc(Cl)cc3)c(NCc3ccccc3)o2)cc1	.	.	.	-2.2%	.	.
COc1cc(NC(=S)Nc2ccccn2)cc(OC)c1	9.2%	3.0%	2.8%	9.53µM*	13.2%	-0.9%
COc1ccc2c(c1)OC[C@H]1[C@H]2N2C(=O)CN(CCc3c[nH]c4ccccc34)C(=O)[C@@]2(C)[C@H]1c1ccccc1	.	.	-1.7%	6.6%	0.9%	-4.7%
